Data published in PubChem BioAssay (EPA / NIEHS).
Results filed as inconclusive are left out. The source made the active and inactive calls. The calls were made as follows, unless noted: active = hit-call score of the fitted dose curve at least 0.9, where 1 is the maximum; inconclusive = response in the unintended direction; inactive = score below 0.9.

How the values were obtained:
[1] = STM_H9_OrnithineISnorm_perc: Stemina devTOX quickPredict H9 human embryonic stem cell (hESC)-based Assay for Ornithine (ORN) Metabolite Biomarker, Normalized (AID 2283712; active = hit-call score of the fitted dose curve at least 0.9, where 1 is the maximum; inactive = score below 0.9;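 also: ornithine released into spent medium during last day measured by mass spectrometry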)
In short: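 Metabolite endpoint from spent media of pluripotent H9 cells treated 72 h with daily re-feeding; ornithine measured by UPLC-HRMS against its 13C spike-in and referenced to the median 0.1% DMSO vehicle response.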

[2] = STM_H9_CystineISnorm_perc: Stemina devTOX quickPredict H9 human embryonic stem cell (hESC)-based Assay for Cystine (CYSS) Metabolite Biomarker, Normalized (AID 2283713; active = hit-call score of the fitted dose curve at least 0.9, where 1 is the maximum; inactive = score below 0.9)
In short: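 Normalized cystine level in conditioned medium from the final 24h of a 72h treatment of pluripotent H9 cells (daily media and compound renewal). Quantified by UPLC-HRMS with C13-labeled internal standard; scaled to median of 0.1% DMSO vehicle wells.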

[3] = read-out: sulfotransferase (SULT2A), SULT2A1 (gene 6822); test: CLD_SULT2A_24hr: CellzDirect (CLD) Gene Expression Assay for sulfotransferase (SULT2A) at 24 hours (AID 2283694)
In short: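 mRNA is measured by qNPA: probe hybridisation, S1 nuclease digestion, chemiluminescence, in lysates from human primary hepatocytes harvested 24 h after daily dosing. Vehicle was 0.2% DMSO. Phase-contrast microscopy flagged cytotoxicity (yes/no).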

[4] = read-out: ABC Transporter (ABCB1), ABCB1 (gene 5243); test: CLD_ABCB1_48hr: CellzDirect (CLD) Gene Expression Assay for ABC Transporter (ABCB1) at 48 hours (AID 2283695)
In short: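 ABCB1 mRNA was measured by quantitative nuclease protection assay (chemiluminescence) 48 h after dosing. Human hepatocyte cultures from two separate donors received fresh dosing solutions daily for two days, with 0.2% DMSO as vehicle. Positive-direction fit against DMSO.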

[5] = read-out: glucuronosyltransferase (UGT1A1), UGT1A1 (gene 54658); test: CLD_UGT1A1_24hr: CellzDirect (CLD) Gene Expression Assay for glucuronosyltransferase (UGT1A1) at 24 hours (AID 2283696)
In short: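 UGT1A1 transcript induction was measured by quantitative nuclease protection assay (chemiluminescence) in human hepatocyte cultures 24 h after daily fresh dosing, with 0.2% DMSO as vehicle and baseline.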

[6] = read-out: Cytochrome P450 3A4 (Homo sapiens) (UniProt P08684); test: CLD_CYP3A4_48hr: CellzDirect (CLD) Gene Expression Assay for xenobiotic metabolism (CYP3A4) at 48 hours (AID 2283698)
In short: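 CYP3A4 induction read by qNPA chemiluminescence after 48 h, with fresh dosing solutions on consecutive days, in cultured human hepatocytes (two donors). Vehicle 0.2% DMSO as baseline; microscopy-based cytotoxicity annotated yes/no alongside data.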

[7] = read-out: Cytochrome P450 2B6 (Homo sapiens) (UniProt P20813); test: CLD_CYP2B6_48hr: CellzDirect (CLD) Gene Expression Assay for xenobiotic metabolism (CYP2B6) at 48 hours (AID 2283699);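 also: actives raise transcript level above DMSO so potency reflects induction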
In short: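 CYP2B6 transcript induction, read by quantitative nuclease protection (S1 digestion, chemiluminescent detection) 48 h after dosing, is fitted upward against 0.2% DMSO. Cultured human liver primary cells, two donor preparations, received fresh chemical daily over multiple concentrations.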

[8] = read-out: Cytochrome P450 2C19 (Homo sapiens) (UniProt P33261); test: CLD_CYP2C19_48hr: CellzDirect (CLD) Gene Expression Assay for xenobiotic metabolism (CYP2C19) at 48 hours (AID 2283700);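 also: fitted upward so actives raise CYP2C19 mRNA above the 0.2% DMSO vehicle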
In short: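 CYP2C19 mRNA induction read by chemiluminescent quantitative nuclease protection assay after 48 h, with fresh compound added daily for two days to cultured human liver hepatocytes. Activity fitted upward against 0.2% DMSO vehicle.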

[9] = read-out: xenobiotic metabolism (CYP1A2), CYP1A2 (gene 1544); test: CLD_CYP1A2_48hr: CellzDirect (CLD) Gene Expression Assay for xenobiotic metabolism (CYP1A2) at 48 hours (AID 2283703)
In short: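 Cytotoxicity was flagged yes/no from morphology, while CYP1A2 transcript induction was detected by qNPA chemiluminescence after a 48-hour exposure. Human primary hepatocyte cultures from separate donors received fresh dosing solutions daily over two days, with 0.2% DMSO as vehicle and baseline.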

[10] = read-out: Broad substrate specificity ATP-binding cassette transporter ABCG2 (Homo sapiens) (UniProt Q9UNQ0); test: CLD_ABCG2_48hr: CellzDirect (CLD) Gene Expression Assay for ABC Transporter (ABCG2) at 48 hours (AID 2283704)
In short: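 ABCG2 transcript measured at 48 h by quantitative nuclease protection (chemiluminescent) and fitted for increase relative to 0.2% DMSO. Hepatocyte cultures from separate donors got fresh compound daily over two days; morphology annotated cytotoxicity.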

[11] = read-out: xenobiotic metabolism (CYP1A1), CYP1A1 (gene 1543); test: CLD_CYP1A1_48hr: CellzDirect (CLD) Gene Expression Assay for xenobiotic metabolism (CYP1A1) at 48 hours (AID 2283705)
In short: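 CYP1A1 transcript measured by quantitative nuclease protection (chemiluminescent) 48 h after two daily treatments of human hepatocyte cultures, versus 0.2% DMSO. Morphology-based cytotoxicity flags accompany data; two donor preparations used.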

[12] = read-out: Glyceraldehyde-3-phosphate dehydrogenase (Homo sapiens) (UniProt P04406); test: CLD_GAPDH_48hr: CellzDirect (CLD) Gene Expression Assay for Baseline Control (Glyceraldehyde 3-phosphate dehydrogenase) at 48 hours (AID 2283706);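 also: active means higher GAPDH mRNA than DMSO vehicle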
In short: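 GAPDH baseline-control readout: qNPA chemiluminescent mRNA quantitation in human liver primary cells 48 h after daily dosing on two consecutive days, vehicle 0.2% DMSO; gain of signal fitted against DMSO, cytotoxicity flagged by phase-contrast morphology.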

[13] = read-out: alkyl and aryl transferase (GSTA2), GSTA2 (gene 2939); test: CLD_GSTA2_48hr: CellzDirect (CLD) Gene Expression Assay for alkyl and aryl transferase (GSTA2) at 48 hours (AID 2283708);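 also: active means mRNA induction above DMSO vehicle baseline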
In short: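 GSTA2 mRNA quantified by qNPA chemiluminescence in human primary hepatocyte lysates after 48 h of daily fresh chemical dosing. Increases fitted against 0.2% DMSO vehicle baseline; cytotoxicity from morphology annotated yes/no.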

[14] = read-out: glucuronosyltransferase (UGT1A1), UGT1A1 (gene 54658); test: CLD_UGT1A1_48hr: CellzDirect (CLD) Gene Expression Assay for glucuronosyltransferase (UGT1A1) at 48 hours (AID 2283709);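 also: actives increase expression relative to DMSO so potency refers to induction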
In short: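 Quantitative nuclease protection assay (chemiluminescent) for UGT1A1 mRNA at 48 h in human hepatocyte cultures from two donors, redosed daily with fresh solutions. Induction fitted relative to 0.2% DMSO; phase-contrast morphology annotated cytotoxicity.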

[15] = read-out: sulfotransferase (SULT2A), SULT2A1 (gene 6822); test: CLD_SULT2A_48hr: CellzDirect (CLD) Gene Expression Assay for sulfotransferase (SULT2A) at 48 hours (AID 2283710);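 also: hits raise SULT2A1 transcript above the 0.2% DMSO vehicle baseline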
In short: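 SULT2A1 transcript measured by qNPA chemiluminescence in human primary hepatocyte cultures after 48 h, with fresh dosing solutions on two consecutive days; gain-of-signal fitting against 0.2% DMSO vehicle; cytotoxicity annotated from phase-contrast morphology.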

[16] = read-out: ABC Transporter (ABCB11), ABCB11 (gene 8647); test: CLD_ABCB11_48hr: CellzDirect (CLD) Gene Expression Assay for ABC Transporter (ABCB11) at 48 hours (AID 2283697)
In short: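 Induction of ABCB11 mRNA relative to 0.2% DMSO, measured at 48 h by qNPA chemiluminescence. Cultured human hepatocytes (two donors) received fresh dosing solutions at several concentrations on two consecutive days.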

[17] = read-out: Cytochrome P450 2C9 (Homo sapiens) (UniProt P11712); test: CLD_CYP2C9_48hr: CellzDirect (CLD) Gene Expression Assay for xenobiotic metabolism (CYP2C9) at 48 hours (AID 2283701; active = hit-call score of the fitted dose curve at least 0.9, where 1 is the maximum; inactive = score below 0.9)
In short: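 mRNA level measured by quantitative nuclease protection (S1 digestion, chemiluminescent detection) in lysates of human primary hepatocytes exposed 48 h with daily re-dosing. Induction fitted positively versus 0.2% DMSO; morphology-based cytotoxicity flagged yes/no.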

[18] = read-out: organic anion transporter (SLCO1B1), SLCO1B1 (gene 10599); test: CLD_SLCO1B1_48hr: CellzDirect (CLD) Gene Expression Assay for organic anion transporter (SLCO1B1) at 48 hours (AID 2283707)
In short: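 SLCO1B1 transcript quantified by qNPA with chemiluminescent readout after 48 h of once-daily chemical exposure. Cultured human primary hepatocytes came from two donors, with 0.2% DMSO vehicle; positive-direction fitting against DMSO, cytotoxicity flagged by morphology.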

[19] = CLD_ACTIN_48hr: CellzDirect (CLD) Gene Expression Assay for Baseline Control (Actin) at 48 hours (AID 2283702)
In short: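 Background-control actin mRNA read by qNPA chemiluminescence at 48 h. Human hepatocyte cultures from two donors received fresh multi-concentration chemical doses daily for two days; 0.2% DMSO served as vehicle baseline.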

[20] = read-out: HMG-CoA synthase (HMGCS2), HMGCS2 (gene 3158); test: CLD_HMGCS2_48hr: CellzDirect (CLD) Gene Expression Assay for HMG-CoA synthase (HMGCS2) at 48 hours (AID 2283711)
In short: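 mRNA induction read by qNPA chemiluminescence, 48 h after dosing. Cultured primary human liver cells (two donor preparations) received fresh compound daily over two days against 0.2% DMSO vehicle; morphology-based cytotoxicity noted alongside.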

Measured: AC50

Cytochrome P450 3A4 (Homo sapiens), sequence (P08684 whole entry, looked up): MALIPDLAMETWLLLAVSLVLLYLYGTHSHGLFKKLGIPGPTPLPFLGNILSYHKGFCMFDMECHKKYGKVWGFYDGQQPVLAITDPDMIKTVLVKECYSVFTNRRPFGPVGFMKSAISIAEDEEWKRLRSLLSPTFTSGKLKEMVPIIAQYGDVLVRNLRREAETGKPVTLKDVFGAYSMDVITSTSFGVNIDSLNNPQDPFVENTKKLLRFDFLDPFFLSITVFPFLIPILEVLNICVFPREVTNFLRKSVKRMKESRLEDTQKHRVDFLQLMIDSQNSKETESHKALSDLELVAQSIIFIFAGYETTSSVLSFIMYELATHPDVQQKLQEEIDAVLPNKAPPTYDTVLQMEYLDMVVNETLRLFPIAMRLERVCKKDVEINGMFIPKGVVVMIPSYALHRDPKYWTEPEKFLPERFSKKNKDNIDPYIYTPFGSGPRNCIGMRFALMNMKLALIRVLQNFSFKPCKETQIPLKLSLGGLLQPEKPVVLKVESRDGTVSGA
Glyceraldehyde-3-phosphate dehydrogenase (Homo sapiens), sequence (P04406 whole entry, looked up): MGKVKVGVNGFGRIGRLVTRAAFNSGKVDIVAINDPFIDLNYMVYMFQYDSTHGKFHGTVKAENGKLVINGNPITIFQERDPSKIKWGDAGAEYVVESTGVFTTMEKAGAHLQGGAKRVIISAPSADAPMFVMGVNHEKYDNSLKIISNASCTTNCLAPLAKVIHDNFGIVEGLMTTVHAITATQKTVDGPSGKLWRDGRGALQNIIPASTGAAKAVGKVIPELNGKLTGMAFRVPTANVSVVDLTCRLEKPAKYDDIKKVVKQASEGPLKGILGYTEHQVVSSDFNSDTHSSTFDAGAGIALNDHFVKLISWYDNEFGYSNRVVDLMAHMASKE
Cytochrome P450 2C19 (Homo sapiens), sequence (P33261 whole entry, looked up): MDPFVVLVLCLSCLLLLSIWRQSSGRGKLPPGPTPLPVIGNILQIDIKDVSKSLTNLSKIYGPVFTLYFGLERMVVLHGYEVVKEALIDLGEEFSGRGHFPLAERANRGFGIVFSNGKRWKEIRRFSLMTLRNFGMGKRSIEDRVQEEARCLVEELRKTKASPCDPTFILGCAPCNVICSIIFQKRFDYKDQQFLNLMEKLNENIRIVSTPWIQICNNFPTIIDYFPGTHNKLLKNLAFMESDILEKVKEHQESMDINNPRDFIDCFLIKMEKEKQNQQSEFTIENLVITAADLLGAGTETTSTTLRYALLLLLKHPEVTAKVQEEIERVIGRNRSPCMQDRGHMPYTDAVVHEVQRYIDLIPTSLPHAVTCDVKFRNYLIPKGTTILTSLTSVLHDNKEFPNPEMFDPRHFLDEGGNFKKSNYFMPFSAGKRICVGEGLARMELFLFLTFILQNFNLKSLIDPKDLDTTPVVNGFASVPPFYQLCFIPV
Broad substrate specificity ATP-binding cassette transporter ABCG2 (Homo sapiens), sequence (Q9UNQ0 whole entry, looked up): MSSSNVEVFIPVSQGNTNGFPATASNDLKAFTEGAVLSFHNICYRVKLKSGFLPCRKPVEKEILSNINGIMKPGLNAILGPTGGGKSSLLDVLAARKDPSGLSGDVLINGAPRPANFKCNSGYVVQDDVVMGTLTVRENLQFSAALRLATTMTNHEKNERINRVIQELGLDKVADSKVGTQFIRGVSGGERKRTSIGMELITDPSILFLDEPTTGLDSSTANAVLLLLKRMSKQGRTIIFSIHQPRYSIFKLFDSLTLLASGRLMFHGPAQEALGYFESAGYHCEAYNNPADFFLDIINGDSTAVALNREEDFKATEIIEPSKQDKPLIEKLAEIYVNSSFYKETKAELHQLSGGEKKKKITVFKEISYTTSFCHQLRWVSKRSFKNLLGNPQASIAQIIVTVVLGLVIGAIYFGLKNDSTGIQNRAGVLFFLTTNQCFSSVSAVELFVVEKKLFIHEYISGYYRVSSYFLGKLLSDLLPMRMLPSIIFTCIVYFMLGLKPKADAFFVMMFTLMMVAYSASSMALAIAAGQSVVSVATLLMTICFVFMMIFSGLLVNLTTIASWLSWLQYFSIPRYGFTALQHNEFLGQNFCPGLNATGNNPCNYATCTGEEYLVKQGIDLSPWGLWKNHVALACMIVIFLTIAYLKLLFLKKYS

CCC(C)c1cc([N+](=O)[O-])cc([N+](=O)[O-])c1O (stereo not given)
inactive: [1] | [2]

Cc1cc(O)ccc1Cl
inactive: [1] | [2]

CCCCCCCCOC(=O)c1ccccc1C(=O)OCCCCCCCC
inactive: [1] | [2]

Cc1ccccc1CO[C@@H]1C[C@@]2(C(C)C)CC[C@]1(C)O2
inactive: [3] | [4] | [8] | [10] | [11] | [12] | [13] | [15]
active: [5] 5.18 µM | [6] 10.4 µM | [7] 4.16 µM | [9] 11.5 µM | [14] 7.69 µM

CCCCCCCCCC[N+](C)(C)CCCCCCCCCC
active: [1] 1.82 µM | [2] 2.44 µM

O=NN(c1ccccc1)c1ccccc1
inactive: [1] | [2]

CCC(=O)O[C@H]1CC[C@H]2[C@@H]3CCC4=CC(=O)CC[C@]4(C)[C@H]3CC[C@]12C
active: [1] 29.5 µM | [2] 20.6 µM

Nn1cnnc1
active: [1] 0.037 µM
inactive: [2]

CO/C=C(/C(=O)OC)c1ccccc1COc1cccc(C(F)(F)F)n1
active: [1] 0.0992 µM
inactive: [2]

CCSC(=O)N(CC)C1CCCCC1
active: [6] 0.000988 µM | [7] 0.000515 µM | [13] 7.96 µM | [2] 32.1 µM
not listed: [3] | [10] | [11] | [19] | [20]
inactive: all other assays above

COS(=O)(=O)OC
inactive: [1] | [2]

CCOCCOC(C)=O
inactive: [1] | [2]

C=CC(N)=O
inactive: [1] | [2]

CN(C)c1nc(=O)n(C2CCCCC2)c(=O)n1C
inactive: [3] | [5] | [16] | [6] | [19] | [9] | [12] | [14] | [15] | [20]
